Assay results: PubChem BioAssay AID602258 (National Center for Advancing Translational Sciences (NCATS), 2012)
Inconclusive results are not listed. A number with no mark means an inactive call. Calls of active or inactive are those of the source. The call rests on the fitted dose curve; in most records, active means well fitted activation curve with a large enough effect; inconclusive means small, poorly fitted or top-dose-only effect; inactive means no such curve, though single readings can be large or run the other way.

Each compound was assayed against Relaxin receptor 2 (Homo sapiens) (UniProt Q8WXD0) (assay: qHTS Assay for Agonists of the Relaxin Receptor RXFP1: RXFP2 SAR). Conditions: HEK293 RXFP2 cAMP TR-FRET agonist, 30 min; series mostly up to 78.1 µM; activation: at the top concentration.
Sequence of Relaxin receptor 2 (Homo sapiens) (Q8WXD0 whole entry, looked up): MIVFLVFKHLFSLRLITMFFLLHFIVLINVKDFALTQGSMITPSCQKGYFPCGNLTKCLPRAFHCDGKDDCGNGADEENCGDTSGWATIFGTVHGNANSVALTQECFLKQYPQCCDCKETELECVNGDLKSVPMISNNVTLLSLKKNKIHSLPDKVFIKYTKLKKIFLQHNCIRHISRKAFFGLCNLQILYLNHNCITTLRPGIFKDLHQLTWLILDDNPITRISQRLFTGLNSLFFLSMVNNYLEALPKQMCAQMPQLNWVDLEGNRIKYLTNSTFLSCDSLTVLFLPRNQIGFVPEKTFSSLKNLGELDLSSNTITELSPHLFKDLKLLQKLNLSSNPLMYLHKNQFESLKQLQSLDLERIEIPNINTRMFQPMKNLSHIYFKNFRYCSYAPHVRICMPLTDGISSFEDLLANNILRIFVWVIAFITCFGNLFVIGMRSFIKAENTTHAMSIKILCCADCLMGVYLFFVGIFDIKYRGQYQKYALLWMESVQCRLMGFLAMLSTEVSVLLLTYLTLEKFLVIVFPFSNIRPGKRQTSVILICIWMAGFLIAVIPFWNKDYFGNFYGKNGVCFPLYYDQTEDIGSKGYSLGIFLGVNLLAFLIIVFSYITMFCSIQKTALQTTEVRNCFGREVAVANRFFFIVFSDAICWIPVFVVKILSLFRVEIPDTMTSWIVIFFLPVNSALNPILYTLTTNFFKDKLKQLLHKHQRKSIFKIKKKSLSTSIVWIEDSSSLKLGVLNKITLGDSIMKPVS
From the text: The relaxin hormone is involved in the variety of biological functions in normal tissues and diseases. The role of relaxin is well-established in female reproduction and parturition, mammary gland and endometrial development, maintenance of myometrial quiescence during pregnancy. Relaxin signaling through its G protein-coupled receptor (GPCR) RXFP1 results in ECM remodeling through regulation of collagen deposition, cell invasiveness, proliferation and overall tissue homeostasis. […] Recombinant human relaxin (rhRlx) is currently being tested in clinical trials as a protective agent in congestive heart failure, in treating severe preeclampsia, and as an anti-fibrotic agent in systemic sclerosis. Upon relaxin binding RXFP1 activation leads to the activation of adenylate cyclase (AC) via Gs. cAMP will activate PKA, which phosphorylates many signaling proteins. Thus, detection of cAMP increase is an easy and reliable indication of relaxin receptor activation. To screen for agonists of the relaxin receptor, a HEK293T cell line stably transfected with RXFP1 was used. RXFP1 activation was assayed by changes in cAMP levels as detected with a time-resolved fluorescence energy transfer (TR-FRET) cAMP detection kit. This assay measures activation of a cell expressing RXFP2, another GPCR targeted by relaxin, to determine the selectivity of compounds for RXFP1. NIH Chemical Genomics Center [NCGC] NIH Molecular Libraries Probe Production Centers Network [MLPCN] MLPCN Grant: R03 MH085705-01A1 Assay Submitter (PI): Alexander Agoulnik
This is a cell-based assay for cAMP second messenger response to screen for agonists of the RXFP2 receptor. The assay was conducted in the presence of a PDE4 inhibitor (Ro 20174). The cells were lysed and the cAMP levels were measured with a TR-FRET cAMP kit. Presence of cAMP in the cell lysate disrupts binding between the cryptate-labeled anti-cAMP and d2-labeled cAMP pair, leading to a decrease in the TR-FRET signal. Data were normalized to the controls for basal activity (buffer only) and 100% activity (29 nM porcine relaxin). The EC50 values were determined from concentration-response data modeled with the standard Hill equation 1536-well assay protocol for the HEK293 RXFP2 cAMP assay: (1) Add 3 ul HEK293 RXFP2 cell culture. 2000 cells/well in DMEM/F12, 10% FBS, 1x Pen/Strep (dispensed offline with MultiDrop Combi). (2) Incubate 16-24 hr at 37C, 5% CO2. (3) Add 1 ul 400uM Ro20174 in DPBS, 0.05% BSA, 0.005% Tween 20. (3) Add 23 nl compounds in DMSO solution. Final concentration was 0.5 - 58 uM. (4) Incubate 30 min at 37C, 5% CO2. (5) Add 1 ul cAMP-d2 in lysis buffer (HTRF cAMP HiRange kit, CisBio). (6) Add 1 ul anti-cAMP antibody-cryptate in lysis buffer (HTRF cAMP HiRange kit, CisBio). (7) Incubate 30 min at room temperature. (6) Detect the assay plate in a ViewLux plate reader (PerkinElmer) with Ex=320 nm, Em1=615 nm and Em2=665 nm. Keywords: relaxin, RXFP1, RXFP2, G-protein coupled receptor, cAMP, agonist, high throughput screening, MLSMR, MLSCN, NIH Roadmap, qHTS and NCGC

SMILES | activation [%] | Potency
COc1cccc(NC(=O)c2ccccc2NC(=O)C2CCCCC2)c1 | 7.76 | –
O=C(Nc1cccc(-c2ccccc2C(F)(F)F)c1)c1ccccc1NC(=O)C1CCCCC1 | 14.2 | –
O=C(Nc1cccc([N+](=O)[O-])c1)c1ccccc1NC(=O)C1CCCCC1 | 9.08 | –
CCCOc1ccccc1C(=O)Nc1ccccc1C(=O)Nc1cccc(S(=O)(=O)C(F)(F)F)c1 | 14.5 | –
COc1cccc(C(=O)Nc2ccccc2C(=O)Nc2cccc(C(F)(F)F)c2)c1 | 17.9 | –
COc1ccccc1CNc1ccccc1C(=O)Nc1cccc(C(F)(F)F)c1 | 9.88 | –
O=C(Nc1cccc(-c2cccc(C(F)(F)F)c2)c1)c1ccccc1NC(=O)C1CCCCC1 | 13.4 | –
COc1ccccc1C(=O)Nc1ccccc1C(=O)Nc1cccc(C(F)(F)F)c1 | – | 5.93 µM (active)
COCCOc1ccccc1C(=O)Nc1cccc(C(F)(F)F)c1 | 24.6 | –
O=C(Nc1cccc(S(=O)(=O)C(F)(F)F)c1)c1ccccc1NC(=O)c1ccccc1OCC(F)(F)F | 14 | –
CC(C)Oc1ccccc1C(=O)Nc1ccccc1C(=O)Nc1cccc(C(F)(F)F)c1 | 22.3 | –
O=C(Cc1ccccc1)Nc1ccccc1C(=O)Nc1cccc(C(F)(F)F)c1 | 10.8 | –
O=C(Nc1ccccc1C(=O)Nc1cccc(C(F)(F)F)c1)c1cccnc1 | -3.42 | –
Cc1ccccc1C(=O)Nc1ccccc1C(=O)Nc1cccc(C(F)(F)F)c1 | 13.4 | –
O=C(Nc1cccc(C(F)(F)F)c1)c1ccccc1NC(=O)C1CCCCC1 | 8.74 | –
O=C(Nc1cccc(SC(F)(F)F)c1)c1ccccc1NC(=O)C1CCCCC1 | 18.3 | –
CCOc1ccccc1C(=O)Nc1cnccc1C(=O)Nc1cccc(S(=O)(=O)C(F)(F)F)c1 | 26.4 | –
O=C(Nc1cccc(C(F)(F)F)c1)c1ccccc1NC(=O)C1CC1 | 10.8 | –
CCOc1ccccc1C(=O)Nc1ccccc1C(=O)Nc1cccc(C(F)(F)F)c1 | – | 9.4 µM (active)
CCOc1ccccc1-c1nc2c(C(=O)Nc3cccc(S(=O)(=O)C(F)(F)F)c3)cccc2[nH]1 | 3.33 | –

SMILES | activation [%] | Potency
O=C(Nc1cccc(Cl)c1)c1ccccc1NC(=O)C1CCCCC1 | 10.8 | –
CCCCOc1ccccc1C(=O)Nc1ccccc1C(=O)Nc1cccc(S(=O)(=O)C(F)(F)F)c1 | 23.9 | –
CCOc1ccccc1S(=O)(=O)Nc1ccccc1C(=O)Nc1cccc(S(=O)(=O)C(F)(F)F)c1 | -7.45 | –
Cc1ccccc1NC(=O)c1ccccc1NC(=O)C1CCCCC1 | 8.27 | –
COc1ccccc1C(=O)Nc1ccc(C(=O)Nc2cccc(C(F)(F)F)c2)cc1 | -6.5 | –
O=C(Nc1cccc(-c2ccccc2)c1)c1ccccc1NC(=O)C1CCCCC1 | -4.81 | –
O=C(Nc1cccc(S(=O)(=O)C(F)(F)F)c1)c1ccccc1NC(=O)C1CCCCC1 | 33 | –
COCCOc1ccccc1C(=O)Nc1ccccc1C(=O)Nc1cccc(C(F)(F)F)c1 | – | 5.29 µM (active)
O=C(Nc1cccc(C(F)(F)F)c1)c1ccccc1NC(=O)C1CCC1 | 8.34 | –
COc1ccccc1C(=O)Nc1ccccc1C(=O)Nc1cccc(S(=O)(=O)C(F)(F)F)c1 | 24.1 | –
CCOc1ccccc1C(=O)Nc1ccccc1CNc1cccc(S(=O)(=O)C(F)(F)F)c1 | 7.61 | –
CCCCC(=O)Nc1ccccc1C(=O)Nc1cccc(C(F)(F)F)c1 | 13.5 | –
COc1ccccc1C(=O)Nc1ccccc1C(=O)N(C)c1cccc(C(F)(F)F)c1 | 3.35 | –
COCCNc1ccccc1C(=O)Nc1cccc(C(F)(F)F)c1 | 9.84 | –
CCSc1ccccc1C(=O)Nc1ccccc1C(=O)Nc1cccc(S(=O)(=O)C(F)(F)F)c1 | 13.1 | –
O=C(Nc1ccccc1)c1ccccc1NC(=O)C1CCCCC1 | 7.12 | –
COc1ccccc1C(=O)N(C)c1ccccc1C(=O)N(C)c1cccc(C(F)(F)F)c1 | 0.69 | –
COc1ccccc1C(=O)Nc1cccc(C(=O)Nc2cccc(C(F)(F)F)c2)c1 | -2.52 | –
O=C(Nc1cccc(C(F)(F)F)c1)c1ccccc1NC(=O)C1CCCC1 | -2.45 | –
CCOc1ccccc1C(=O)Nc1ccncc1C(=O)Nc1cccc(S(=O)(=O)C(F)(F)F)c1 | – | 9.4 µM (active)
